Source: PubChem BioAssay
Calls of active or inactive are those of the source.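 The calls were made as follows, unless noted: active = fluorescence slope after compound addition differing from the mean of all screened samples at 99.7% confidence, in either direction; inactive = the rest.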

Assays:
[1] = inhibitors of TNFa-induced NFkB p65 translocation, primary screen, imaging, HUVEC, MLSMR starter and 10KST1 sets (AID 438;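 active = inhibition above 20% together with a positive visual image hit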;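 also: compound added about 3h40 before a 20 min TNFalpha stimulation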;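 as to inhibition: signal is the nuclear over cytoplasmic p65 intensity ratio per well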); conditions: HUVEC TNFa-induced p65 nuclear translocation; cell count: measured here: nuclei count (cytotoxicity indicator), at 2.08 µM; inhibition: at 2 µM, stronger effect = higher value, 0% TNFa-plus-vehicle, 100% no-TNFa wells
[2] = inhibitors of mutant huntingtin aggregation, primary screen, imaging, exon1htt(103Q)mCFP cells, high-content imaging (AID 483;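 active = visual image review flags a hit and inhibition of aggregation exceeds 20%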;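 also: compound exposure lasted 3 days before fixation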;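 as to nuclei count: percent of the per-plate median nuclei count of sample wells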); conditions: exon1htt(103Q)mCFP cell line, aggregate imaging, at 2 µM; inhibition of aggregation: stronger effect = higher value; nuclei count: measured here: cell count, toxicity
[3] = inhibitors of E-selectin induction by TNFa, primary screen, imaging, HUVEC, immunofluorescence, MLSMR starter and 10KST1 sets (AID 487;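 active = visually confirmed hit in the image check and inhibition above 20%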;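 as to inhibition: signal is fraction of cell area covered by stained E-selectin grains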;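 as to nuclei count: 100% = median nuclei count of all wells on the same plate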); conditions: HUVEC TNFalpha-induced E-selectin immunofluorescence imaging, at 2 µM; inhibition: stronger effect = higher value; nuclei count: measured here: cell number, toxicity
[4] = target: Voltage-gated potassium channel subunit beta-2 (Rattus norvegicus) (UniProt P62483); experiment: KvBeta enzyme negative modulators, primary screen, biochemical, NADPH fluorescence (AID 622;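 active = fluorescence slope higher than the sample average by over 3 SD, cut at about -0.22 in these data, passing the limit was not always enough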;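 also: slope of raw intensity against log time taken from 70 to 1610 s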); conditions: recombinant KvBeta, 4-cyanobenzaldehyde reduction, at 10 µM, stronger effect = higher value
[5] = target: Voltage-gated potassium channel subunit beta-2 (Rattus norvegicus) (UniProt P62483); experiment: KvBeta positive modulators, primary screen, biochemical, NADPH fluorescence (AID 623;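 active = NADPH fluorescence slope more negative than the mean of all samples by about 3 SD, 99.7% confidence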;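 also: fluorescence intensity change per second fitted from 20 to 320 s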); conditions: Recombinant KvBeta, NADPH fluorescence decrease slope, 10 min; at 10 µM; stronger effect = lower value
[6] = target: Alpha-2C adrenergic receptor (Homo sapiens) (UniProt P18825); experiment: modulators of alpha2C/GIRK thallium flux, primary screen, cell-based, HEK293 alpha2C/GIRK1/2 (AID 624); conditions: thallium flux BTC fluorescence, at 10 µM, actives lie on both sides;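 also: slope of fluorescence ratio to pre-addition baseline per second over 15 to 24 s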
[7] = inhibitors of Sendai virus-induced IRF3 signaling, primary screen, TLR/RLR signaling modifier project, cell-based, Sendai virus stimulus, luciferase, 10K MLSCN set (AID 602276;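 active = inhibition at or above 50% at 10 µM; inactive = inhibition below 50%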;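 also: firefly luciferase from ISG56 promoter only with Renilla not read in this screen; 0% = Sendai virus plus DMSO and 100% = medium plus DMSO without virus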); conditions: HEK293 RL24 IRF3 luciferase reporter, at 10 µM, stronger effect = higher value
[8] = inhibitors of poly I:C-induced TLR3 signaling, primary screen, cell-based, poly I:C stimulus, luciferase, 10K MLSCN set (AID 602277;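 active = inhibition of the reporter signal at or above 50%; inactive = inhibition below 50%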); conditions: HEK293-TLR3 RL24 IRF3 luciferase reporter, at 10 µM, stronger effect = higher value

Voltage-gated potassium channel subunit beta-2 (Rattus norvegicus), sequence (P62483 whole entry, looked up): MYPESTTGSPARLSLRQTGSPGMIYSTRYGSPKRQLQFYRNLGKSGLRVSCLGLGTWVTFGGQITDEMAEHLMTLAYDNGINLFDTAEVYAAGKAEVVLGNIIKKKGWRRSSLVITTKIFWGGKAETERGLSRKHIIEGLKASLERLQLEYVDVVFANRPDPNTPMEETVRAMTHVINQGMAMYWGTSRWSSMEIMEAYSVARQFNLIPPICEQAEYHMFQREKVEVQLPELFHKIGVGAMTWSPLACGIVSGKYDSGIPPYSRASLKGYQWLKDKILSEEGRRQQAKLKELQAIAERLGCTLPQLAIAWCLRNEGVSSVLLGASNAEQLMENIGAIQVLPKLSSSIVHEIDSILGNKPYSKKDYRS
Alpha-2C adrenergic receptor (Homo sapiens), sequence (P18825 whole entry, looked up): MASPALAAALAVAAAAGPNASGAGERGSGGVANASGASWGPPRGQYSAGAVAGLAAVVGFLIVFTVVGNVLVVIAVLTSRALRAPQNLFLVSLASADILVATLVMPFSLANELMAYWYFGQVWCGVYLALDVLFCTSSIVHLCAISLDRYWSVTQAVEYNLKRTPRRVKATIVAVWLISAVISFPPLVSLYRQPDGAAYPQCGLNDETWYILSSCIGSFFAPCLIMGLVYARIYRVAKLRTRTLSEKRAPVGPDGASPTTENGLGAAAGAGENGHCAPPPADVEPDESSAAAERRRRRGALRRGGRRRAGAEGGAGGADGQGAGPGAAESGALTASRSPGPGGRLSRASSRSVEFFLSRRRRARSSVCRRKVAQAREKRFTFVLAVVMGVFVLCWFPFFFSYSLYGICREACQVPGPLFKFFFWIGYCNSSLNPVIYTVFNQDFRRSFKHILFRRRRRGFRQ

Row | SMILES | cell count [1] | inhibition [1] | inhibition of aggregation [2] | nuclei count [2] | inhibition [3] | nuclei count [3] | fluorescence slope [4] | NADPH fluorescence slope [5] | slope [6] | inhibition [7] | inhibition [8]
1 | COC(=O)CCC(=O)Nc1ccc(OC)cc1 | 418 | 0% (inactive) | -15.3% (inactive) | 108% | 31.8% (inactive) | 101% | -0.51 (inactive) | -5.9e-05 (inactive) | 0.00654 (inactive) | 8.73% (inactive) | 19.4% (inactive)
2 | Cc1ccc(NC(=O)CCC(=O)OCC(F)(F)C(F)F)cc1 | 551 | -2.4% (inactive) | 2% (inactive) | 69.2% | -2.3% (inactive) | 91.8% | -0.454 (inactive) | 6.2e-06 (inactive) | 0.00371 (inactive) | 3.35% (inactive) | 35.3% (inactive)
3 | CC1(C)OC(=O)N(c2cccnc2)C1(C)O (stereo not drawn) | 597 | 8.1% (inactive) | -2.8% (inactive) | 101% | 41.8% (inactive) | 104% | -0.401 (inactive) | -2.3e-05 (inactive) | 0.00628 (inactive) | 13.3% (inactive) | 19.9% (inactive)
4 | O=C(O)Cn1cc(C(=O)c2ccco2)c2ccccc21 | 316 | 16.3% (inactive) | 3.6% (inactive) | 108% | 30.1% (inactive) | 104% | -0.487 (inactive) | -1.2e-05 (inactive) | 0.00668 (inactive) | 0.251% (inactive) | 8.5% (inactive)
5 | O=c1[nH]c2cc3c(cc2cc1C(c1nnnn1Cc1ccccc1)N1CCCc2ccccc21)OCO3 (stereo not drawn) | 552 | -7.7% (inactive) | 16.5% (inactive) | 100% | 20.7% (inactive) | 108% | -0.621 (inactive) | 1.7e-05 (inactive) | 0.0031 (inactive) | 10.6% (inactive) | 15.5% (inactive)
6 | Cc1ccc(Nc2nc(Oc3ccc(=O)[nH]n3)nc(N(C)C)n2)cc1 | 377 | 2.8% (inactive) | 13.2% (inactive) | 101% | -65.6% (inactive) | 111% | -0.498 (inactive) | -4.2e-05 (inactive) | 0.00563 (inactive) | 8.86% (inactive) | 11.8% (inactive)
7 | CCCCOc1ccccc1NC(=O)c1ccco1 | 334 | 11% (inactive) | -21.3% (inactive) | 91.7% | -54.6% (inactive) | 122% | -0.517 (inactive) | -4.6e-05 (inactive) | 0.00466 (inactive) | 18.5% (inactive) | 18.5% (inactive)
8 | COc1ccc(S(=O)(=O)NCc2ccc3c(c2)OCO3)cc1C(=O)O | 379 | -4.7% (inactive) | -1.8% (inactive) | 120% | -41.3% (inactive) | 107% | -0.324 (inactive) | -8.9e-06 (inactive) | 0.00676 (inactive) | 9.22% (inactive) | 20.8% (inactive)
9 | Cc1cccc(N2CCN(Cc3c(C)n(C)n(-c4ccccc4)c3=O)CC2)c1C | 451 | 0.5% (inactive) | 9.8% (inactive) | 92.6% | -29.6% (inactive) | 124% | -0.465 (inactive) | 5.9e-05 (inactive) | 0.00748 (inactive) | 13.4% (inactive) | 18.5% (inactive)
10 | COCCSc1nnc(NC(=O)CSCc2ccccc2)s1 | 524 | -14.6% (inactive) | 3.8% (inactive) | 112% | -31.2% (inactive) | 89.4% | -0.528 (inactive) | -3.2e-05 (inactive) | 0.00459 (inactive) | 19% (inactive) | 26.7% (inactive)
11 | Nc1[nH]nc2nc(N3CCCC3)nc(-c3ccccc3)c12 | 341 | -9.5% (inactive) | 20.6% (inactive) | 60.5% | -53% (inactive) | 117% | -0.477 (inactive) | -3.4e-05 (inactive) | 0.00548 (inactive) | 11.8% (inactive) | 18.8% (inactive)
12 | COCCNC(=O)CN1CCC(NC(=O)Nc2ccc(C(F)(F)F)cc2)CC1 | 515 | 0.8% (inactive) | -24.7% (inactive) | 70.9% | -85% (inactive) | 96.8% | -0.296 (inactive) | -4.5e-05 (inactive) | 0.0053 (inactive) | 5.43% (inactive) | 3.51% (inactive)
13 | Fc1ccc(-c2nnc(CN3CCN(c4ncc(C(F)(F)F)cc4Cl)CC3)o2)cc1 | 405 | -14.7% (inactive) | 8.2% (inactive) | 111% | -9.8% (inactive) | 124% | -0.435 (inactive) | -8.4e-06 (inactive) | 0.00518 (inactive) | 8.36% (inactive) | -7.66% (inactive)
